For 21 compounds, Potency and outcome results are on record in PubChem BioAssay (NCATS).

“And” between values parts separate entries of the source, which are not always exact repeats. Equal entries are not always repeated. Results filed as inconclusive are left out. More than one record can exist for a structure, and the calls need not agree. The source made the active and inactive calls. Calls come from the whole dose curve; as a rule, active = well fitted curve in the direction sought with a large enough effect; inconclusive = small, poorly fitted or top-dose-only effect, or another doubt; inactive = no such curve, though single readings can be large; an effect the other way counts as inactive or inconclusive.

Experiment [1] can be described thus: Quantitative high throughput screen for delayed death inhibitors of the malarial parasite plastid, 96 hour incubation (AID 488745). Note: nearly all actives have a fitted effect of over 70% in size. Note: potency is the fitted concentration of half-maximal effect. The procedure, abridged:
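Luciferase-expressing P. falciparum, infected RBCs 2% Hct/0.1% parasitemia (final); 96 h cpd exposure, 37 C, 5% CO2; RPMI 1640 + 0.5% Albumax, bicarbonate, gentamycin. Readout: luminescence loss = growth inhibition.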

The nature of experiment [2]: Quantitative high throughput screen for delayed death inhibitors of the malarial parasite plastid, 48 hour incubation (AID 488752). Note: nearly all actives have a fitted effect of over 65% in size. Note: potency is the fitted concentration of half-maximal effect. The procedure, abridged:
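Luciferase-expressing P. falciparum in RBCs, 2% Hct, 0.1% parasitemia final; RPMI 1640 + 0.5% Albumax; 48 h, 37 C, 5% CO2; luminescence readout, signal drop = growth inhibition.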

Experiment [3] deals with M-phase phosphoprotein 8 (Homo sapiens) (UniProt Q99549). The experiment in a line: qHTS Validation Assay for Inhibitors for MPP8 Chromodomain Interactions with Methylated Histone Tails (AID 488949). Note: nearly all actives have a fitted effect of over 55% in size. Note: potency is the fitted concentration of half-maximal effect. In a few lines: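 AlphaScreen proximity signal from streptavidin donor and Ni-chelate acceptor beads (10 ug/mL each) reported binding of MPP8 to trimethyl-K9 H3(1-18) peptide, both at 50 nM. The complex formed 30 min before a 30 min compound exposure at room temperature, in PBS pH 7.4.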
Chain of M-phase phosphoprotein 8 (Homo sapiens) (Q99549 whole entry, looked up): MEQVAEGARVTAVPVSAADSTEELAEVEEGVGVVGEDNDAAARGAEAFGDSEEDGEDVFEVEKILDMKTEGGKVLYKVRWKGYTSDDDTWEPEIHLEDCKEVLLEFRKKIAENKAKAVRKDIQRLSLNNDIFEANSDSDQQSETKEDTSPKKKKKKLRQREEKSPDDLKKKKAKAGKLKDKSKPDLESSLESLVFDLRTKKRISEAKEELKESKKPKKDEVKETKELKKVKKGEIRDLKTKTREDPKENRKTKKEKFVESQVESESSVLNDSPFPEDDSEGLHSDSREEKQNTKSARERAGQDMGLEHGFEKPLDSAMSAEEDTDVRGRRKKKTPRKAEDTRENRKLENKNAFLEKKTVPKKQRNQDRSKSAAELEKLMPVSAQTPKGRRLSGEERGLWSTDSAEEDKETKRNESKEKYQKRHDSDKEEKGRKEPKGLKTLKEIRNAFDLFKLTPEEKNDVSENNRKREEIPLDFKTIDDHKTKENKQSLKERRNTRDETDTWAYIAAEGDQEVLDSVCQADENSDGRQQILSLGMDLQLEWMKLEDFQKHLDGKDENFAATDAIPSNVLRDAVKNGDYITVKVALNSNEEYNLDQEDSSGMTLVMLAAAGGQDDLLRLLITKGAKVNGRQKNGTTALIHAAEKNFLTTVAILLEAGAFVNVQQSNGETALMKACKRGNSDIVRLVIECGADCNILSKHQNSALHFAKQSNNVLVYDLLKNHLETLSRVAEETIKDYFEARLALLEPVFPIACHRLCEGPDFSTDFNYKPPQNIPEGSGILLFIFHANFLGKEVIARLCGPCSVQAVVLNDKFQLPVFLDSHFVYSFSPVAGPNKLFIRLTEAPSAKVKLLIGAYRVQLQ
Background: qHTS replaces the single test concentration by a dilution series.

Experiment [4] addresses Thioredoxin reductase 1, cytoplasmic (Rattus norvegicus) (UniProt O89049). The experiment in a line: qHTS Assay for Substrates of Mammalian Selenoprotein Thioredoxin Reductase 1 (TrxR1) (AID 488772).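 Note: series mostly up to about 57 µM; a drop in NADPH fluorescence below the no-compound background marks a TrxR1 substrate.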 In a few lines: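 In this dual-purpose format, potential substrates are identified from the first fluorescence read after selenite addition, not from the 8-minute delta. Rat enzyme is preincubated with NADPH and then with compound at ~22 deg C.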

For experiment [5] the target is unchanged. The experiment in a line: qHTS Assay for Inhibitors of Mammalian Selenoprotein Thioredoxin Reductase 1 (TrxR1) (AID 488773). Note: nearly all actives have a fitted effect of over 40% in size. Note: potency is the fitted concentration of half-maximal effect. The note with it: Potency: inhibition. In a few lines: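 Inhibition is scored from the loss of NADPH fluorescence between first and last reads of an 8-min kinetic run. Selenite (400 uM) was the substrate, added after 15 min compound preincubation at room temperature.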

The target in experiment [6] is Flap endonuclease 1 (Homo sapiens) (UniProt P39748). The experiment in a line: qHTS Validation Assay for the Inhibitors of Human Flap endonuclease 1 (FEN1) (AID 488816). Note: potency is the fitted concentration of half-maximal effect. The procedure, abridged: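 Enzyme reagent 10 nM; cpds pinned; 15 min RT preinc.; substrate 50 nM final; reads t=0 and 15 min; no-enzyme buffer wells as neg. control; normalized data, 4-parameter Hill fit.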
Chain of Flap endonuclease 1 (Homo sapiens) (P39748 whole entry, looked up): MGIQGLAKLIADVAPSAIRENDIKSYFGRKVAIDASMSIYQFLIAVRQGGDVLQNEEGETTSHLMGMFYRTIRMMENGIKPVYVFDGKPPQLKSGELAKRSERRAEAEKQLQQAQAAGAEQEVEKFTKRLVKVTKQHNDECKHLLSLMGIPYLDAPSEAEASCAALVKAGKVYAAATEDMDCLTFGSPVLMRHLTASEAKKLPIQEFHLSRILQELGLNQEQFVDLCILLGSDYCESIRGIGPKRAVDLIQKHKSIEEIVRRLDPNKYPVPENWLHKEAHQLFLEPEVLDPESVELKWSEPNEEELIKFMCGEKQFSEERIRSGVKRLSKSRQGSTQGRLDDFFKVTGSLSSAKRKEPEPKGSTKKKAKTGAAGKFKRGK

For experiment [7], the target named is Methanococcus maripaludis chaperonin (MmCpn) (UniProt Q6LX38). The experiment in a line: High-Throughput Screening for Modulators of Cytosolic Chaperonin Activity: MmCpn Primary Screen (AID 488978).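 Note: 50 nM MmCpn enzyme hydrolysing 30 µM ATP at 37 °C.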 In a few lines:
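ATPase activity of 50 nM MmCpn was assayed with 30 uM ATP, 10 minutes at 37C, after a 5 min compound preincubation at room temperature. ADP production was read as HTRF emission at 590 and 665 nm.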

Experiment [8] has as its target Beta-2 adrenergic receptor (Homo sapiens) (UniProt P07550). As to the kind of experiment: qHTS validation assay of beta-arrestin-biased ligands of beta2-adrenergic receptor (AID 485366). The procedure, abridged:
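Screening used a titration range of up to 46 microM in a beta-arrestin recruitment Tango luciferase assay. Cells in 1% FBS medium were treated 18 hr at 37 degrees C, and luminescence was normalized to %Activity.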

For experiment [9], the target named is Chromobox protein homolog 1 (Homo sapiens) (UniProt P83916). As to the kind of experiment: qHTS Validation Assay for Inhibitors of HP1-beta Chromodomain Interactions with Methylated Histone Tails (AID 488953). Note: nearly all actives have a fitted effect of over 50% in size. Note: potency is the fitted concentration of half-maximal effect. In a few lines:
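AlphaScreen proximity readout: streptavidin donor and Ni-chelate acceptor beads, 10 ug/mL final, 30 min dark, RT. Complex of 50 nM HP1-beta and 50 nM b-H3(1-18)K9me3 formed 30 min, then compound-treated 30 min; PBS pH 7.4/0.01% Tween-20.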

Experiment [10] addresses ATP-dependent 6-phosphofructokinase (Trypanosoma brucei brucei) (UniProt O15648). The experiment in a line: qHTS Validation Assay to Find Inhibitors of T. brucei phosphofructokinase (AID 485368). The procedure, abridged: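 PFK-generated ADP was measured after 45 min at room temperature using ADP-Glo. The reaction contained 0.5 mM F6P and 0.1 mM ATP.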

Chain of Thioredoxin reductase 1, cytoplasmic (Rattus norvegicus) (O89049 whole entry, looked up): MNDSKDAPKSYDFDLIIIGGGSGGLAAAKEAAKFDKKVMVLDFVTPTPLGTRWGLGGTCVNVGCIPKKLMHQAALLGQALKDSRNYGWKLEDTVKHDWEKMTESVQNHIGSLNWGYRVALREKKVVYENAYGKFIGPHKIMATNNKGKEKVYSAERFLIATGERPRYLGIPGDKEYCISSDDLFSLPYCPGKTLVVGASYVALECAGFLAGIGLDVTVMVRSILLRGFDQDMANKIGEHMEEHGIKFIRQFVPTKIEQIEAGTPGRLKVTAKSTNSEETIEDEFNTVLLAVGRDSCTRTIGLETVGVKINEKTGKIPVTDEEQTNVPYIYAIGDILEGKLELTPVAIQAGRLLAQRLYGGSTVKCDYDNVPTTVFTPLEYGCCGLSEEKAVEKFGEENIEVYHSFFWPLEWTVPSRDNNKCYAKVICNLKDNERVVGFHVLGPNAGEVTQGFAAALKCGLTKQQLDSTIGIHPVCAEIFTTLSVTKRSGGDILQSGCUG
Chain of Methanococcus maripaludis chaperonin (MmCpn) (Q6LX38 1-543): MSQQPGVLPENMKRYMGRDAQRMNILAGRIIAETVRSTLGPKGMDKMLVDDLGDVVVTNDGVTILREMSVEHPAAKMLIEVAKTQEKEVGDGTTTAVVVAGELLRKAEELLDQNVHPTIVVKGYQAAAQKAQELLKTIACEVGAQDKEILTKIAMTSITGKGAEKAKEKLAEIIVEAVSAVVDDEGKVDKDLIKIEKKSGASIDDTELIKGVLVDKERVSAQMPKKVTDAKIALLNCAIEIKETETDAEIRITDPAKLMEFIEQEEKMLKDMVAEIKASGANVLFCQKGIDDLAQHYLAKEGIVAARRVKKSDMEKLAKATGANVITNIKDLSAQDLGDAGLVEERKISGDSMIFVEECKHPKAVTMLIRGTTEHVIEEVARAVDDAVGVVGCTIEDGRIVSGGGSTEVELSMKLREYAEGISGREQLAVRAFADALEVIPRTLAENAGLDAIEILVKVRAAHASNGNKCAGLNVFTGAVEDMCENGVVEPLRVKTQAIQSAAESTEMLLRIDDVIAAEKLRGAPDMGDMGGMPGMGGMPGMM
Chain of ATP-dependent 6-phosphofructokinase (Trypanosoma brucei brucei) (O15648 whole entry, looked up): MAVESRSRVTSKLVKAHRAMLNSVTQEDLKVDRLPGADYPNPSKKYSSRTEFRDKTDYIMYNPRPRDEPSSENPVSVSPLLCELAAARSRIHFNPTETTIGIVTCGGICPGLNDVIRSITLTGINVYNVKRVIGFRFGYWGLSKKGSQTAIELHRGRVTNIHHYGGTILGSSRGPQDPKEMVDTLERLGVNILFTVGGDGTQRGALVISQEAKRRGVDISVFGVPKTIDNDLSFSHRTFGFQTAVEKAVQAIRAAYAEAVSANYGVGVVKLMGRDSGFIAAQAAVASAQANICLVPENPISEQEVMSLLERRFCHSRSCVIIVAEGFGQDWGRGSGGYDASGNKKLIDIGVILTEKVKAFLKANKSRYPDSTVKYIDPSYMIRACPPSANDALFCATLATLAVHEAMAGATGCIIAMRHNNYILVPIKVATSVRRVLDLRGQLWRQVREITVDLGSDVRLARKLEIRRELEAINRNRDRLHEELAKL
Chain of Beta-2 adrenergic receptor (Homo sapiens) (P07550 whole entry, looked up): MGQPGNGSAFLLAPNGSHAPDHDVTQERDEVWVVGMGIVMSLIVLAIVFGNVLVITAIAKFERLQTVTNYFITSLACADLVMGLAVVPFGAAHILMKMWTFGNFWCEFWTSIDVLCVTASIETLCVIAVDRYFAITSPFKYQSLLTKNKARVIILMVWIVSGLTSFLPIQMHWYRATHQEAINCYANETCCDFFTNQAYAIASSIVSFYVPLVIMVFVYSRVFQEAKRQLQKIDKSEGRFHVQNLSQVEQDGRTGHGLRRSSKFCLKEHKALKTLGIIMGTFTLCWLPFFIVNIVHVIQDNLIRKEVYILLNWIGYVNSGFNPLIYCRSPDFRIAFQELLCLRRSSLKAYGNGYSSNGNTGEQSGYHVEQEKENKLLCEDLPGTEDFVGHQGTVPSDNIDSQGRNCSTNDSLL
Chain of Chromobox protein homolog 1 (Homo sapiens) (P83916 whole entry, looked up): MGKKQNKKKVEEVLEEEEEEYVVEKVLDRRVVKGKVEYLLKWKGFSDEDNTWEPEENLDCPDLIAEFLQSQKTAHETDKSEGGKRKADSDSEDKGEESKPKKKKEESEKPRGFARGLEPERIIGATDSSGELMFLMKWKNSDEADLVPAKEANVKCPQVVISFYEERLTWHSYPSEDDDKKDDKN

As to `Cc1nc2n(c(=O)c1CCN1CCC(c3noc4cc(F)ccc34)CC1)CCCC2`, the Potency entry in experiment [1], in experiment [2] and in experiment [3] was “inactive” each time.
As for `Cc1cccc(C#Cc2ccccc2)n1`, the compound was called inactive in experiment [4] and in [7]. The Potency result in experiment [5], in experiment [6] and in [3] was “inactive” throughout.
Regarding `O=c1ccc2ccc(O)c(O)c2o1`, the compound was called inactive in experiment [8], in [4] and in experiment [7]. In addition, the Potency in [1] was 14.7 µM (active); in [6] it was 9.47 µM (active). Besides, the Potency result in experiment [5] is “inactive”.
As for `O=C1c2c(O)cc(O)cc2OC(c2ccc(O)c(O)c2)C1O` (stereo unspecified), the outcome in [8], in experiment [4] and in [7] was inactive. Besides, the Potency result in experiment [2] and in [3] was “inactive” each time. The Potency was 8.44 µM (active) in [5], 2.67 µM (active) in experiment [6] and 0.0084 µM (active) in experiment [9].
With `O=C1c2ccccc2-c2n[nH]c3cccc1c23`, the result in experiment [8], in [4] and in [7] was inactive. The Potency in [1] was 4.65 µM (active). Besides, the Potency entry in [5], in experiment [6], in experiment [3] and in experiment [9] was “inactive” throughout.
As for `COc1ccc2cc([C@H](C)C(=O)O)ccc2c1`, the Potency result in experiment [1], in [2], in experiment [5] and in experiment [6] was “inactive” in each case. Also, the compound was called inactive in experiment [4] and in experiment [7]. The Potency in experiment [9] is 0.006 µM (active).
Consider `NCCCCNCCCN`, for which the compound was classed as inactive in experiment [8], in experiment [4] and in experiment [7]. The Potency result in [10], in [1], in experiment [2], in experiment [5], in [6] and in experiment [3] was “inactive” each time. The Potency result in experiment [9] was “inactive”.
Turning to `COc1cc2nc(N3CCN(C(=O)C4CCCO4)CC3)nc(N)c2cc1OC` (stereo unspecified), the result in [8], in [4] and in experiment [7] was inactive. For the same compound, the Potency result in experiment [10], in experiment [2], in experiment [5], in experiment [6], in experiment [3] and in [9] was “inactive” each time.
In the case of `Cc1c(OCC(F)(F)F)ccnc1CS(=O)c1nc2ccccc2[nH]1` (stereo unspecified), the result in [8], in experiment [4] and in [7] was inactive. In addition, the Potency entry in experiment [5] and in experiment [6] was “inactive” throughout.
For the compound `O=C1NC(=O)C(c2ccccc2[N+](=O)[O-])=C1Nc1ccc(O)c(Cl)c1`, the result in experiment [8], in [4] and in experiment [7] was inactive. Besides, the Potency entry in experiment [2] was “inactive”. The Potency in [5] was 2.67 µM (active); in experiment [6] it was 18.9 µM (active); in experiment [3] it was 56.2 µM (active); in experiment [9] it was 35.5 µM (active).
Consider `Nc1nc(OCc2ccccc2)c2[nH]cnc2n1`, for which the compound was called inactive in experiment [8], in experiment [4] and in [7]. Further, the Potency result in experiment [1], in experiment [2], in [5], in [6], in experiment [3] and in [9] was “inactive” throughout.
For `Oc1ccc(-c2nc(-c3ccc(F)cc3)c(-c3ccncc3)[nH]2)cc1`, the result in experiment [8], in experiment [4] and in experiment [7] was inactive. Also, the Potency entry in [10], in experiment [1], in experiment [2], in [5] and in experiment [6] was “inactive” each time. Besides, the Potency in [3] is 31.6 µM (active) and inactive; in experiment [9] it was 56.2 µM (active).
On to `C[C@H](Cc1ccc(O)c(O)c1)[C@@H](C)Cc1ccc(O)c(O)c1`, for which the call in experiment [8], in experiment [4] and in experiment [7] was inactive. The Potency in experiment [1] was 13.1 µM (active); in experiment [5] it was 9.47 µM (active); in experiment [6] it was 0.752 µM (active); in [3], 25.1 µM (active) and 23.8 µM (active); in [9], 31.6 µM (active).
For the compound `Oc1ccc2ccccc2c1SSc1c(O)ccc2ccccc12`, the compound was called inactive in experiment [8], in experiment [4] and in experiment [7]. Besides, the Potency result in experiment [10], in experiment [5] and in experiment [6] was “inactive” throughout. Also, in experiment [9], the Potency was 0.006 µM (active).
For `NC(=NCc1ccccc1)NC(=O)c1nc(Cl)c(N)nc1N`, the compound was called inactive in experiment [8], in experiment [4] and in [7]. The Potency result in [10], in experiment [5], in experiment [3] and in experiment [9] was “inactive” throughout. Further, the Potency in [1] was 2.62 µM (active); in experiment [2] it was 2.94 µM (active).
`COc1cc2c(cc1OC)C1CC(=O)C(CC(C)C)CN1CC2` (stereo unspecified): the compound was called inactive in experiment [8], in [4] and in experiment [7]. Further, the Potency result in [5], in experiment [6], in experiment [3] and in experiment [9] was “inactive” in each case.
Take `Nc1nc(N)c(N=O)c(OCC2CCCCC2)n1`: the result in [8], in experiment [4] and in experiment [7] was inactive. For the same compound, the Potency result in experiment [10], in experiment [5], in experiment [6] and in [3] was “inactive” throughout.
For `O=C(c1ccccc1)c1ccc2n1CCC2C(=O)O` (stereo unspecified), the result in [8] and in [7] was inactive. For the same compound, the Potency result in experiment [10], in [1], in experiment [2], in [5], in [6] and in experiment [3] was “inactive” in each case.
Consider `Cc1cc(O)c2c(c1)C(=O)c1cc(O)cc(O)c1C2=O`, for which the compound was classed as inactive in experiment [8], in [4] and in experiment [7]. In addition, the Potency result in experiment [1] and in [2] was “inactive” in each case.
As to `C[C@@H](N)C1CCC(C(=O)Nc2ccncc2)CC1` (stereo partly specified), the compound was called inactive in experiment [8], in [4] and in experiment [7]. The Potency result in [1], in experiment [2], in [5], in experiment [6], in experiment [3] and in experiment [9] was “inactive” in each case.
Regarding `O=C(NCC1CCCCN1)c1cc(OCC(F)(F)F)ccc1OCC(F)(F)F` (stereo unspecified), the Potency result in [1], in experiment [2] and in [3] was “inactive” in each case.
